# Reference: PubChem BioAssay (EPA / NIEHS)
# Activity calls are given as the source filed them. Rule for the calls: active = hit-call score of the fitted dose curve at least 0.9, where 1 is the maximum; inactive = score below 0.9.
# Legend:
# [1] = target: Transcription factor E2F1 (Homo sapiens) (UniProt Q01094); experiment: ATG_E2F_CIS: Attagene CIS-FACTORIAL HepG2 Assay for human E2F Transcription Factor 1 (AID 2282935); details: HepG2 Attagene cis-reporter, E2F reporter RNA transcripts; actives raise or lower the signal
# In short: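 Gain or loss of reporter transcript, fitted against DMSO, reflects E2F1-driven transcription. Transiently transfected HepG2 dosed 24 h before RNA isolation. Quantified by fluorescent RT-PCR products separated by capillary electrophoresis.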
# [2] = ATG_E_Box_CIS: Attagene CIS-FACTORIAL HepG2 Assay for human Enhancer Box (E-box) (AID 2282936); details: HepG2 E-box cis-reporter transcription, actives raise or lower the signal
# In short: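 E-box-driven reporter transcripts measured in transiently transfected HepG2 after 24 h exposure: RNA reverse-transcribed, PCR-amplified, fluorescently labelled, digested and resolved by capillary electrophoresis. Gain or loss relative to DMSO.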
# [3] = ATG_M_61_CIS: Attagene CIS-FACTORIAL HepG2 Assay for M61 Transcription Factor (Internal Marker) (AID 2282937); details: HepG2 Attagene CIS-FACTORIAL M61 internal marker reporter; actives raise or lower the signal
# In short: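 HepG2 cells transiently transfected with cis-element-driven multiple reporter transcription units, dosed for 24 h. Reporter mRNA measured by RT-PCR, 6-FAM primer-extension labelling, HpaI digestion and capillary electrophoresis; bidirectional fit versus DMSO baseline.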
# [4] = ATG_EGR_CIS: Attagene CIS-FACTORIAL HepG2 Assay for human Early Growth Response 1 (EGR1) (AID 2282938); details: HepG2 Attagene CIS-FACTORIAL EGR reporter mRNA; actives raise or lower the signal
# In short: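 HepG2 cells transiently transfected with cis-promoter-driven multiplexed reporter transcription units; reporter mRNA measured 24 h after compound dosing by RT-PCR, 6-FAM primer extension, HpaI digestion and capillary electrophoresis. Bidirectional fit versus DMSO baseline.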
# [5] = ATG_M_19_CIS: Attagene CIS-FACTORIAL HepG2 Assay for M19 Transcription Factor (Internal Marker) (AID 2282939); details: HepG2 Attagene CIS-FACTORIAL M19 internal marker reporter; actives raise or lower the signal
# In short: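 Internal marker readout, fitted in both directions against DMSO, from HepG2 cells carrying transfected cis-element reporter constructs; RT-PCR and capillary electrophoresis of reporter mRNA after 24 h exposure.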
# [6] = ATG_ERE_CIS: Attagene CIS-FACTORIAL HepG2 Assay for Estrogen Response Element (ERE) (AID 2282940); details: HepG2 ERE cis-reporter, Attagene RNA transcript; actives raise or lower the signal
# In short: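 After 24 h compound treatment, RNA from transfected HepG2 cells was reverse-transcribed, reporter cDNA PCR-amplified, FAM-labelled, HpaI-cut and resolved by capillary electrophoresis. ERE-driven cis reporter transcripts reflect endogenous factors; gain or loss scored against DMSO.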
# [7] = ATG_Ets_CIS: Attagene CIS-FACTORIAL HepG2 Assay for human Erythroblast Transformation Specific (ETS) (AID 2282941); details: HepG2 ETS cis-reporter transcription, actives raise or lower the signal
# In short: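 Cis-regulated reporter mRNA induction in HepG2 (transient transfection), 24 h exposure, RT-PCR plus capillary electrophoresis detection; DMSO serves as negative control and baseline.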
# [8] = target: Hepatocyte nuclear factor 3-beta (Homo sapiens) (UniProt Q9Y261); experiment: ATG_FoxA2_CIS: Attagene CIS-FACTORIAL HepG2 Assay for human Forkhead box A2 (FOXA2) (AID 2282942); details: HepG2 cis-reporter transcription factor activity, 24 h; actives raise or lower the signal
# In short: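 HepG2 cells transiently transfected with multiple cis-regulated reporter transcription units, dosed for 24 h. Reporter mRNA measured by RT-PCR, 6-FAM labelling, HpaI digestion and capillary electrophoresis; bidirectional fitting against DMSO baseline.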
# [9] = ATG_FoxO_CIS: Attagene CIS-FACTORIAL HepG2 Assay for human Forkhead box O (FoxO) (AID 2282943); details: HepG2 Attagene cis-reporter, FoxO element, mRNA; actives raise or lower the signal
# In short: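 HepG2, transient MRTU transfection (cis element, endogenous TFs). Dose 24 h. TriZol RNA → oligo(dT) RT → PCR → 6-FAM primer extension → HpaI cut → CE. Gain/loss vs DMSO.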
# [10] = ATG_GLI_CIS: Attagene CIS-FACTORIAL HepG2 Assay for human Zinc Finger Protein GLI1 (AID 2282945); details: HepG2, Attagene cis-factorial reporter mRNA, GLI element; actives raise or lower the signal
# In short: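 Bidirectional curve fits relative to DMSO, using reporter mRNA levels from RT-PCR plus capillary electrophoresis. Cells were HepG2 transiently carrying cis-regulated reporter constructs, harvested 24 h after dosing.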
# [11] = target: Bile acid receptor (Homo sapiens) (UniProt Q96RI1); experiment: ATG_IR1_CIS: Attagene CIS-FACTORIAL HepG2 Assay for human Nuclear Receptor Subfamily 1 Group H Member 4 (NR1H4), IR1 submotif (AID 2282946); details: IR1 reporter transcription, actives raise or lower the signal
# In short: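 HepG2 cells transiently transfected with multiplexed cis-element reporter units read endogenous transcription factor activity. After 24 h compound exposure, reporter mRNA was quantified by RT-PCR, fluorescent labelling, HpaI digestion and capillary electrophoresis; bidirectional fitting versus DMSO baseline.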
# [12] = ATG_GRE_CIS: Attagene CIS-FACTORIAL HepG2 Assay for human Glucocorticoid Response Elements (GRE) (AID 2282947); details: HepG2 GRE cis-reporter, Attagene multiplex mRNA; actives raise or lower the signal
# In short: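 Reporter transcripts read by RT-PCR with capillary electrophoresis fluorescence after a 24 h chemical exposure of HepG2 cells transiently transfected with multiple cis-element reporter units. Gain or loss fitted against DMSO.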
# [13] = ATG_ISRE_CIS: Attagene CIS-FACTORIAL HepG2 Assay for human Interferon Regulatory Factor 1 (IRF1) binding to an Interferon-Stimulated Response Element (ISRE) (AID 2282948); details: HepG2 ISRE cis-reporter (Attagene), mRNA transcription readout; actives raise or lower the signal
# In short: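 Multiplexed mRNA reporter readout in human liver HepG2 cells: cis-element-driven reporters transfected, compound added for 24 h, transcripts amplified, fluorescently labelled and sized by capillary electrophoresis; curve fitting bidirectional against DMSO.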
# [14] = ATG_M_32_CIS: Attagene CIS-FACTORIAL HepG2 Assay for M32 Transcription Factor (Internal Marker) (AID 2282949); details: HepG2 Attagene cis-factorial M32 reporter, mRNA; actives raise or lower the signal;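 note: background control marker of the multiplexed CIS panel rather than a real target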
# In short: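 HepG2 transfectants (cis-regulated reporter transcription units) dosed 24 h. Reporter mRNA by RT-PCR plus CE, analysed as gain or loss relative to DMSO.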
# [15] = ATG_M_06_CIS: Attagene CIS-FACTORIAL HepG2 Assay for M06 Transcription Factor (Internal Marker) (AID 2282950); details: HepG2 Attagene CIS-FACTORIAL M06 internal marker reporter; actives raise or lower the signal
# In short: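 Serves as a background control readout. Transfected HepG2 exposed to compounds for 24 h, then reporter transcripts quantified by fluorescent RT-PCR and capillary electrophoresis. Both directions fitted against DMSO baseline.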
# [16] = target: Hypoxia-inducible factor 1-alpha (Homo sapiens) (UniProt Q16665); experiment: ATG_HIF1a_CIS: Attagene CIS-FACTORIAL HepG2 Assay for human Hypoxia Inducible Factor 1 (HIF1A) (AID 2282951); details: HepG2 Attagene cis-factorial HIF1a reporter transcription; actives raise or lower the signal
# In short: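 HepG2 cells transiently transfected with multiplexed cis-promoter reporter units; reporter mRNA read 24 h after dosing by RT-PCR, 6-FAM primer-extension labelling, HpaI digestion and capillary electrophoresis. Bidirectional fit versus DMSO baseline.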
# [17] = target: Hepatocyte nuclear factor 6 (Homo sapiens) (UniProt Q9UBC0); experiment: ATG_HNF6_CIS: Attagene CIS-FACTORIAL HepG2 Assay for human Hepatocyte Nuclear Factor 6 (HNF6) (AID 2282952); details: HepG2 Attagene cis-factorial HNF6 reporter transcription; actives raise or lower the signal
# In short: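 First, HepG2 cells were transfected with the multiplexed cis reporter library and dosed with chemical for 24 h. Next, RNA was reverse-transcribed, PCR-amplified and fluorescently labelled. Finally, HpaI-digested fragments were read by capillary electrophoresis.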
# [18] = target: Heat shock factor protein 1 (Homo sapiens) (UniProt Q00613); experiment: ATG_HSE_CIS: Attagene CIS-FACTORIAL HepG2 Assay for human Heat Shock Transcription Factor 1 (HSE) (AID 2282953); details: HepG2 HSE cis-reporter, Attagene RNA transcription; actives raise or lower the signal
# In short: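 Endogenous transcription factor activity in transiently transfected HepG2, read as reporter mRNA by RT-PCR with fluorescent capillary electrophoresis after 24 h. Gain or loss of signal fitted versus DMSO baseline.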
# [19] = ATG_MRE_CIS: Attagene CIS-FACTORIAL HepG2 Assay for human Metal Responsive Element (MRE) (AID 2282954); details: HepG2 MRE cis-reporter transcription, Attagene multiplex; actives raise or lower the signal
# In short: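 Endogenous MRE-dependent transcription read as reporter mRNA in transiently transfected human HepG2 cells at 24 h. RNA reverse-transcribed, PCR-amplified, labelled and resolved by capillary electrophoresis; gain or loss relative to DMSO.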
# [20] = ATG_GATA_CIS: Attagene CIS-FACTORIAL HepG2 Assay for human GATA Binding Protein (AID 2282944); details: HepG2 GATA cis-element reporter, Attagene multiplex mRNA; actives raise or lower the signal
# In short: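 Reporter transcripts from a GATA cis-regulated unit, among multiplexed reporters in transfected HepG2 cells, were measured by RT-PCR with capillary electrophoresis after 24 h dosing. Induction or loss scored relative to DMSO.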
# Chain of Heat shock factor protein 1 (Homo sapiens) (Q00613 whole entry, looked up): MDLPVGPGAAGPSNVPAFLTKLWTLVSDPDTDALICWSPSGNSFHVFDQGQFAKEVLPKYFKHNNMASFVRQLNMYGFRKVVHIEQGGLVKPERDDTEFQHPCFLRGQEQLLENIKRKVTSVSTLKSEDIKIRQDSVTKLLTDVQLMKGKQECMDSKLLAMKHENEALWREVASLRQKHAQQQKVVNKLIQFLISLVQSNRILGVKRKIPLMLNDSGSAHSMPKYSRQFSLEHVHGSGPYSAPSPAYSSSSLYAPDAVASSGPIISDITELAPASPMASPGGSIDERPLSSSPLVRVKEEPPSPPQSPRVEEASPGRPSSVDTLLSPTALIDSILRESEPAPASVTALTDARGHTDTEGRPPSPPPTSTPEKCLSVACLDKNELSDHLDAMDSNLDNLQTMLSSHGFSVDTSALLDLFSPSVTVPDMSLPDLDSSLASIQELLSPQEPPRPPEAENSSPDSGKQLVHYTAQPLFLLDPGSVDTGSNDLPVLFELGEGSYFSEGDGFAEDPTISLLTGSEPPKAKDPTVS
# Chain of Hepatocyte nuclear factor 3-beta (Homo sapiens) (Q9Y261 whole entry, looked up): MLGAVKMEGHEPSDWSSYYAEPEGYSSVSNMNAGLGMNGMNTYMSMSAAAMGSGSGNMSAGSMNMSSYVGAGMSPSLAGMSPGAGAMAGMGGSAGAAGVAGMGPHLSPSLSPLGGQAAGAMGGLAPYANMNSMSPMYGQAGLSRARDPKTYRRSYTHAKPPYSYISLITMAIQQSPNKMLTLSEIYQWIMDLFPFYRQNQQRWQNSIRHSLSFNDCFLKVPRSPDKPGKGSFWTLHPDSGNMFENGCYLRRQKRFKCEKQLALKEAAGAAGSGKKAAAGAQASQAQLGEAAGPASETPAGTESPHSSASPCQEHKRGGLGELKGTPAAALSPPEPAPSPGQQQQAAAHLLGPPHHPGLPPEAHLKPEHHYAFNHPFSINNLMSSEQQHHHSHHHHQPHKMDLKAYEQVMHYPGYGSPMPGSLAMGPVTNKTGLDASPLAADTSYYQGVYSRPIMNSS
# Chain of Transcription factor E2F1 (Homo sapiens) (Q01094 whole entry, looked up): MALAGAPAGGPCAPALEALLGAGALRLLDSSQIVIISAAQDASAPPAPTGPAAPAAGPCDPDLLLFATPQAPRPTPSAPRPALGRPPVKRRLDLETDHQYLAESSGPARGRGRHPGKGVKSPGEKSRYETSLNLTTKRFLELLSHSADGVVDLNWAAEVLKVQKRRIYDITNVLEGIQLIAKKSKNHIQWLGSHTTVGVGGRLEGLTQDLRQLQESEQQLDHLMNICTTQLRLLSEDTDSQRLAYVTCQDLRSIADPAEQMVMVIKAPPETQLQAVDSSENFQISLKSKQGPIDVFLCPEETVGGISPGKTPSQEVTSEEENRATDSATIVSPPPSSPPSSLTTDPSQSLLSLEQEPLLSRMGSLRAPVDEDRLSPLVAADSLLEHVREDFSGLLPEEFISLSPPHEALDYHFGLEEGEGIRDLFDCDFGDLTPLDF
# Chain of Hypoxia-inducible factor 1-alpha (Homo sapiens) (Q16665 whole entry, looked up): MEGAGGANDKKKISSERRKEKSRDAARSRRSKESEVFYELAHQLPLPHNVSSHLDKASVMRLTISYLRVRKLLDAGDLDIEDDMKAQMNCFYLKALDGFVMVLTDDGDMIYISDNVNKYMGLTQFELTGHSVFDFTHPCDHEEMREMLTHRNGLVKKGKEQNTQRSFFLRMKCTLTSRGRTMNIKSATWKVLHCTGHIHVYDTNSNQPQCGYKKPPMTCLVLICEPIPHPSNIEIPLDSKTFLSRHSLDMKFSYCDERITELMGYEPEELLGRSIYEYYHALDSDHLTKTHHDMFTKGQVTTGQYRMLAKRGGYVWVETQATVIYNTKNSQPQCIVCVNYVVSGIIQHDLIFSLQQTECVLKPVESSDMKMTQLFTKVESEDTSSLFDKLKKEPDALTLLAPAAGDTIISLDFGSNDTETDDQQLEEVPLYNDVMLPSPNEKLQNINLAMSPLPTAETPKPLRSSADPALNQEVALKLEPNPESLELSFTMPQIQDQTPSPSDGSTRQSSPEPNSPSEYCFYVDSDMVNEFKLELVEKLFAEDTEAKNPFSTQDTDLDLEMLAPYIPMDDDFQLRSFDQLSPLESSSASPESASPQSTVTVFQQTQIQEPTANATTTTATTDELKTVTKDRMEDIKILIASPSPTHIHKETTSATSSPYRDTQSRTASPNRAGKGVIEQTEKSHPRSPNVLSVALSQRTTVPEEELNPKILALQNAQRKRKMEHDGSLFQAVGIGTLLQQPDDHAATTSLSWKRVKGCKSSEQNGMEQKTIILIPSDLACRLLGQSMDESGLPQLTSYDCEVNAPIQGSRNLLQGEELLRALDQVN
# Chain of Hepatocyte nuclear factor 6 (Homo sapiens) (Q9UBC0 whole entry, looked up, the tested form may be a part): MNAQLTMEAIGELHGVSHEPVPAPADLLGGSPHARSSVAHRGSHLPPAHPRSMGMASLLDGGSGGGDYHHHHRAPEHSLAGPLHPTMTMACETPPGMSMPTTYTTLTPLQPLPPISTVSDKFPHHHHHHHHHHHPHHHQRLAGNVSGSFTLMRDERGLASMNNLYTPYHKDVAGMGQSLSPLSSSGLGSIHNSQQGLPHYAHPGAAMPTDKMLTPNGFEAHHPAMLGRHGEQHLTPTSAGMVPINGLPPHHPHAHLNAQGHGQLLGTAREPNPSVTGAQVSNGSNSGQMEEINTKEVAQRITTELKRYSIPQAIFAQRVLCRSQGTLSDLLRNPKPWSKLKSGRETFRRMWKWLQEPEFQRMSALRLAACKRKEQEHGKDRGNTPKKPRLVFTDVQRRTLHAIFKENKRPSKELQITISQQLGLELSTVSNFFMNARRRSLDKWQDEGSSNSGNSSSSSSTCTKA
# Chain of Bile acid receptor (Homo sapiens) (Q96RI1 whole entry, looked up): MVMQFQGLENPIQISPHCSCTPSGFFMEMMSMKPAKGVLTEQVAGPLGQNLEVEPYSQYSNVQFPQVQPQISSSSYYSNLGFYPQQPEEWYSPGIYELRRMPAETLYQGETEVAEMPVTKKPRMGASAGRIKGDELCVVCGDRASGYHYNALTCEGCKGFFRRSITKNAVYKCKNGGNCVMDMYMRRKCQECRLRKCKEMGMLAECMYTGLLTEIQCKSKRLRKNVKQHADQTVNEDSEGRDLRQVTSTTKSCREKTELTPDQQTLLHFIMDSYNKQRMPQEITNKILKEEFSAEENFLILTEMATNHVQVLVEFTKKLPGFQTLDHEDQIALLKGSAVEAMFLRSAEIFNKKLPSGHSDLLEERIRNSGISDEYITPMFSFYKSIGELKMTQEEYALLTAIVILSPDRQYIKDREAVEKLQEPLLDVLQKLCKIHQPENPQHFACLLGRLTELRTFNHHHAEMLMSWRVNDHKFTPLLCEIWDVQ
smiles,measurement,setting,value
O=C(O)c1c(Cl)ccc2cc(Cl)cnc12,outcome,[1],inactive
same,outcome,[2],inactive
same,outcome,[3],inactive
same,outcome,[4],inactive
same,outcome,[5],inactive
same,outcome,[6],inactive
same,outcome,[7],inactive
same,outcome,[8],inactive
same,outcome,[9],inactive
same,outcome,[10],inactive
same,outcome,[11],inactive
same,outcome,[12],inactive
same,outcome,[13],inactive
same,outcome,[14],inactive
same,outcome,[15],inactive
same,outcome,[16],inactive
same,outcome,[17],inactive
same,outcome,[18],inactive
same,outcome,[19],inactive
CCCCOCN(C(=O)CCl)c1c(CC)cccc1CC,outcome,[1],inactive
same,outcome,[2],inactive
same,outcome,[4],inactive
same,outcome,[5],inactive
same,outcome,[6],inactive
same,outcome,[7],inactive
same,outcome,[8],inactive
same,outcome,[9],inactive
same,outcome,[20],inactive
same,outcome,[10],inactive
same,outcome,[11],inactive
same,outcome,[12],inactive
same,outcome,[13],inactive
same,outcome,[14],inactive
same,outcome,[15],inactive
same,outcome,[16],inactive
same,outcome,[17],inactive
same,outcome,[18],inactive
same,outcome,[19],inactive
Clc1nc(Cl)nc(Nc2ccccc2Cl)n1,outcome,[1],inactive
same,outcome,[2],inactive
same,outcome,[3],inactive
same,outcome,[4],inactive
same,outcome,[6],inactive
same,outcome,[7],inactive
same,outcome,[8],inactive
same,outcome,[9],inactive
same,outcome,[10],inactive
same,outcome,[12],inactive
same,outcome,[13],inactive
same,outcome,[14],inactive
same,outcome,[15],inactive
same,outcome,[16],inactive
same,outcome,[17],inactive
same,outcome,[18],inactive
same,outcome,[19],inactive
CC(C)(C)C(=O)C(Oc1ccc(Cl)cc1)n1cncn1 (stereo not drawn),outcome,[1],inactive
same,outcome,[2],inactive
same,outcome,[3],inactive
same,outcome,[4],inactive
same,outcome,[5],inactive
same,AC50,[6],20 µM (active)
same,outcome,[7],inactive
same,outcome,[8],inactive
same,outcome,[9],inactive
same,outcome,[10],inactive
same,outcome,[12],inactive
same,outcome,[13],inactive
same,outcome,[14],inactive
same,outcome,[15],inactive
same,outcome,[16],inactive
same,outcome,[17],inactive
same,outcome,[18],inactive
same,outcome,[19],inactive
